Structures can show the parent of a compound that is named as a salt. ± gives the uncertainty stated by the source.
Test system: Caenorhabditis elegans N2
Assay: food intake (mean delta OD600 / animal over 72 h) with 50 uM loxapine co-treatment (OD600 units per animal); higher = more food eaten (less suppression of loxapine-induced hyperphagia)
Details: first compound 33 µM, loxapine concentration 50 µM
Method: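 C. elegans N2 adults (FUDR-sterilised, day 1) in 96-well plates fed gamma-irradiated bacteria. Each library drug (MedChemExpress FDA-approved library) at 33 uM was combined with loxapine at 50 uM. Food intake was measured as bacterial clearance: the change in OD600 from day 1 to 72 h, normalised per animal (mean over 14-21 wells of about 10-12 worms). Drugs flagged for bacterial lysis or sickness were excluded by the authors.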

SMILES	food intake
O=C1CC2(CCCC2)CC(=O)N1CCCCN1CCN(c2ncccn2)CC1 [buspirone (hydrochloride)] + CN1CCN(C2=Nc3ccccc3Oc3ccc(Cl)cc32)CC1 [loxapine]	0.0245 ± 0.0044
C[C@H](Cn1cnc2c(N)ncnc21)OCP(=O)(O)O [tenofovir] + CN1CCN(C2=Nc3ccccc3Oc3ccc(Cl)cc32)CC1 [loxapine]	0.0219 ± 0.0044
CN1CC(=O)N2[C@H](c3ccc4c(c3)OCO4)c3[nH]c4ccccc4c3C[C@@H]2C1=O [tadalafil] + CN1CCN(C2=Nc3ccccc3Oc3ccc(Cl)cc32)CC1 [loxapine]	0.0236 ± 0.0034
CC(=O)Nc1ncc([N+](=O)[O-])s1 [nithiamide] + CN1CCN(C2=Nc3ccccc3Oc3ccc(Cl)cc32)CC1 [loxapine]	0.0244 ± 0.0027
CCCc1nn(C)c2c(=O)[nH]c(-c3cc(S(=O)(=O)N4CCN(C)CC4)ccc3OCC)nc12 [sildenafil (citrate)] + CN1CCN(C2=Nc3ccccc3Oc3ccc(Cl)cc32)CC1 [loxapine]	0.024 ± 0.0028
S=c1nc[nH]c2nc[nH]c12 [6-Mercaptopurine] + CN1CCN(C2=Nc3ccccc3Oc3ccc(Cl)cc32)CC1 [loxapine]	0.0218 ± 0.0028
CCN(CC)C(=O)c1cccc(C)c1 + CN1CCN(C2=Nc3ccccc3Oc3ccc(Cl)cc32)CC1 [loxapine]	0.023 ± 0.0029
CCOCC(O)COc1ccc(NC(=O)CC[S+](C)C)cc1 (stereo not given) [Suplatast (tosilate)] + CN1CCN(C2=Nc3ccccc3Oc3ccc(Cl)cc32)CC1 [loxapine]	0.0232 ± 0.0036
Nc1nc(/C(=C/CC(=O)O)C(=O)N[C@@H]2C(=O)N3C(C(=O)O)=CCS[C@H]23)cs1 [ceftibuten (dihydrate)] + CN1CCN(C2=Nc3ccccc3Oc3ccc(Cl)cc32)CC1 [loxapine]	0.0192 ± 0.0055
Cn1c(=O)c2nc[nH]c2n(C)c1=O [theophylline] + CN1CCN(C2=Nc3ccccc3Oc3ccc(Cl)cc32)CC1 [loxapine]	0.00971 ± 0.011
CC(C)[C@H](N)C(=O)OCCOCn1cnc2c(=O)nc(N)[nH]c21 [valacyclovir (hydrochloride)] + CN1CCN(C2=Nc3ccccc3Oc3ccc(Cl)cc32)CC1 [loxapine]	0.0213 ± 0.0096
CC1(C)O[C@@H]2C[C@H]3[C@@H]4CCC5=CC(=O)C=C[C@]5(C)[C@@]4(F)[C@@H](O)C[C@]3(C)[C@]2(C(=O)CO)O1 [triamcinolone (acetonide)] + CN1CCN(C2=Nc3ccccc3Oc3ccc(Cl)cc32)CC1 [loxapine]	0.0224 ± 0.0033
O=c1[nH]c(=O)n([C@H]2C[C@H](O)[C@@H](CO)O2)cc1C(F)(F)F [trifluorothymidine] + CN1CCN(C2=Nc3ccccc3Oc3ccc(Cl)cc32)CC1 [loxapine]	0.0216 ± 0.0028
CS(=O)(=O)c1ccc([C@@H](O)[C@@H](CO)NC(=O)C(Cl)Cl)cc1 [thiamphenicol] + CN1CCN(C2=Nc3ccccc3Oc3ccc(Cl)cc32)CC1 [loxapine]	0.0228 ± 0.0025
CN1C(=O)C[C@@H](C(=O)N[C@@H](Cc2c[nH]cn2)C(=O)N2CCC[C@H]2C(N)=O)NC1=O [taltirelin] + CN1CCN(C2=Nc3ccccc3Oc3ccc(Cl)cc32)CC1 [loxapine]	0.022 ± 0.0034
CC(C)C(=O)c1c(C(C)C)nn2ccccc12 [ibudilast] + CN1CCN(C2=Nc3ccccc3Oc3ccc(Cl)cc32)CC1 [loxapine]	0.0243 ± 0.0046
Nc1nccs1 [aminothiazole] + CN1CCN(C2=Nc3ccccc3Oc3ccc(Cl)cc32)CC1 [loxapine]	0.0243 ± 0.0035
Cc1cn([C@@H]2C[C@@H](O)[C@H](CO)O2)c(=O)[nH]c1=O [telbivudine] + CN1CCN(C2=Nc3ccccc3Oc3ccc(Cl)cc32)CC1 [loxapine]	0.0219 ± 0.0023
CC(=O)O[C@H]1CC[C@H]2[C@@H]3CCc4cc(O)ccc4[C@H]3CC[C@]12C [b-estradiol 17-acetate] + CN1CCN(C2=Nc3ccccc3Oc3ccc(Cl)cc32)CC1 [loxapine]	0.0213 ± 0.0046
CCCCNc1ccc(C(=O)OCCN(C)C)cc1 [tetracaine (hydrochloride)] + CN1CCN(C2=Nc3ccccc3Oc3ccc(Cl)cc32)CC1 [loxapine]	0.0236 ± 0.0037

SMILES	food intake
CC(=O)OCC(CCn1cnc2cnc(N)nc21)COC(C)=O [famciclovir] + CN1CCN(C2=Nc3ccccc3Oc3ccc(Cl)cc32)CC1 [loxapine]	0.0236 ± 0.0029
CN(C)CCC=C1c2ccccc2C=Cc2ccccc21 [cyclobenzaprine (hydrochloride)] + CN1CCN(C2=Nc3ccccc3Oc3ccc(Cl)cc32)CC1 [loxapine]	0.0221 ± 0.0063
Cc1ccc(Nc2nccc(N(C)c3ccc4c(C)n(C)nc4c3)n2)cc1S(N)(=O)=O [pazopanib (hydrochloride)] + CN1CCN(C2=Nc3ccccc3Oc3ccc(Cl)cc32)CC1 [loxapine]	0.0206 ± 0.0053
CC(CN1c2ccccc2Sc2ccccc21)N(C)C (stereo not given) [promethazine (hydrochloride)] + CN1CCN(C2=Nc3ccccc3Oc3ccc(Cl)cc32)CC1 [loxapine]	0.0219 ± 0.0024
NC(=O)c1cnccn1 [pyrazinamide] + CN1CCN(C2=Nc3ccccc3Oc3ccc(Cl)cc32)CC1 [loxapine]	0.0222 ± 0.0034
NNC(=O)c1ccncc1 [isoniazid] + CN1CCN(C2=Nc3ccccc3Oc3ccc(Cl)cc32)CC1 [loxapine]	0.0217 ± 0.0032
CN1CCCC(n2nc(Cc3ccc(Cl)cc3)c3ccccc3c2=O)CC1 (stereo not given) [azelastine (hydrochloride)] + CN1CCN(C2=Nc3ccccc3Oc3ccc(Cl)cc32)CC1 [loxapine]	0.0226 ± 0.0035
NS(=O)(=O)c1ccc(C(=O)O)cc1 [carzenide] + CN1CCN(C2=Nc3ccccc3Oc3ccc(Cl)cc32)CC1 [loxapine]	0.0251 ± 0.0067
CO/N=C1\CN(c2nc3c(cc2F)c(=O)c(C(=O)O)cn3C2CC2)CC1CN (stereo not given) [gemifloxacin (mesylate)] + CN1CCN(C2=Nc3ccccc3Oc3ccc(Cl)cc32)CC1 [loxapine]	0.023 ± 0.0032
Cc1cc(C2CCCCC2)n(O)c(=O)c1 [ciclopirox] + CN1CCN(C2=Nc3ccccc3Oc3ccc(Cl)cc32)CC1 [loxapine]	0.0218 ± 0.0041
CC(C)(C)C(=O)OCOP(=O)(COCCn1cnc2c(N)ncnc21)OCOC(=O)C(C)(C)C [Adefovir dipivoxil] + CN1CCN(C2=Nc3ccccc3Oc3ccc(Cl)cc32)CC1 [loxapine]	0.0231 ± 0.0029
Cc1nc(C)c(Cl)c(O)c1Cl [clopidol] + CN1CCN(C2=Nc3ccccc3Oc3ccc(Cl)cc32)CC1 [loxapine]	0.0241 ± 0.0032
CN(CCOc1ccc(CC2SC(=O)NC2=O)cc1)c1ccccn1 (stereo not given) [rosiglitazone (maleate)] + CN1CCN(C2=Nc3ccccc3Oc3ccc(Cl)cc32)CC1 [loxapine]	0.0207 ± 0.002
C=CC[N+]1([C@H]2C[C@H]3[C@@H]4CC[C@H]5C[C@H](O)[C@@H](N6CCOCC6)C[C@]5(C)[C@H]4CC[C@]3(C)[C@H]2OC(C)=O)CCCC1 [rocuronium (bromide)] + CN1CCN(C2=Nc3ccccc3Oc3ccc(Cl)cc32)CC1 [loxapine]	0.0231 ± 0.0029
CCOC(N)=O [urethane] + CN1CCN(C2=Nc3ccccc3Oc3ccc(Cl)cc32)CC1 [loxapine]	0.0215 ± 0.0029
O=C(O)COC(=O)Cc1ccccc1Nc1c(Cl)cccc1Cl [aceclofenac] + CN1CCN(C2=Nc3ccccc3Oc3ccc(Cl)cc32)CC1 [loxapine]	0.0221 ± 0.0083
CC1(C)[C@H](C(=O)O)N2C(=O)C[C@H]2S1(=O)=O [sulbactam] + CN1CCN(C2=Nc3ccccc3Oc3ccc(Cl)cc32)CC1 [loxapine]	0.0225 ± 0.0027
CCOC(=O)[C@H](CCc1ccccc1)N[C@@H](C)C(=O)N1Cc2ccccc2C[C@H]1C(=O)O [quinapril (hydrochloride)] + CN1CCN(C2=Nc3ccccc3Oc3ccc(Cl)cc32)CC1 [loxapine]	0.0212 ± 0.003
O=C(c1cc(Cc2n[nH]c(=O)c3ccccc23)ccc1F)N1CCN(C(=O)C2CC2)CC1 [olaparib] + CN1CCN(C2=Nc3ccccc3Oc3ccc(Cl)cc32)CC1 [loxapine]	0.0205 ± 0.005
CCOC(=O)C(C)(C)Oc1ccc(Cl)cc1 [clofibrate] + CN1CCN(C2=Nc3ccccc3Oc3ccc(Cl)cc32)CC1 [loxapine]	0.0218 ± 0.0033

Reference: the supplement of paper PMC6288085
